Reference: PubChem BioAssay (EPA / NIEHS)
Inconclusive results are not listed. A structure can be active in one record and inactive in another. Calls of active or inactive are those of the source. The calls were made as follows: active = hit-call score of the fitted dose curve at least 0.9, where 1 is the maximum; inconclusive = response in the unintended direction; inactive = score below 0.9.

The molecules below were run against Estrogen receptor (Homo sapiens) (UniProt P03372) (assay: NVS_NR_hER: NovaScreen (NVS) Nuclear Receptor Binding Assay for human Estrogen Receptor (ER) (AID 2283348)).
Outline: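 Cell-free MCF7-derived ER preparation, specific radioligand displaced by test compound, read by scintillation counting 18 h post-dosing. Duplicate single-point 25 uM screen, then concentration-response confirmation; DMSO baseline.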

Estrogen receptor (Homo sapiens), sequence (P03372 whole entry, looked up): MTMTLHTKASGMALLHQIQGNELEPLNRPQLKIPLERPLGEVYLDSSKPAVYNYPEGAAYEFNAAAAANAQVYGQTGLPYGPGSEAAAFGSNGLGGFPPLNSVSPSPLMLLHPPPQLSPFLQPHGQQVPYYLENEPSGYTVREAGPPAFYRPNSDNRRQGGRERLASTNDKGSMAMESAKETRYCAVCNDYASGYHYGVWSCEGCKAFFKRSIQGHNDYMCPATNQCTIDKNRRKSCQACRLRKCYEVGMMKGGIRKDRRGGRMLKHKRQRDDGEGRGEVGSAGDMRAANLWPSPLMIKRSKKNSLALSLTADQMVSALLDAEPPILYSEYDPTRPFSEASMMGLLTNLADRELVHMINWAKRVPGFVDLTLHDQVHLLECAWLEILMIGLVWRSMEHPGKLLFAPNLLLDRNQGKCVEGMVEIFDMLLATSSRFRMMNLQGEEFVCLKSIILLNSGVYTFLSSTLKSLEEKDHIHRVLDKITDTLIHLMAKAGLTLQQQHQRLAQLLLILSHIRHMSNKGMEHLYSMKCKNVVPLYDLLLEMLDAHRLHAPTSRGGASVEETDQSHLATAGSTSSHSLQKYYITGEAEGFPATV

| Structure (SMILES) | AC50 | outcome |
| --- | --- | --- |
| O=c1c(O)c(-c2ccc(O)cc2O)oc2cc(O)cc(O)c12 | 4.3 µM (active) | – |
| C=CC(=O)OCCCCCCOC(=O)C=C | – | inactive |
| CCCCOC(=O)CCC(C)=O | – | inactive |
| C=CC(=O)OCC(C)OCC(C)OCC(C)OC(=O)C=C (stereo not given) | – | inactive |
| CC(C)=CCCC(C)=CC#N | – | inactive |
| C[Si](C)(C)N[Si](C)(C)C | – | inactive |
| O=C(Nc1ccccc1)c1cc(Cl)ccc1O | – | inactive |
| Cc1cc(C)n(CO)n1 | – | inactive |
| CC(C)c1ccc(O)c(C(C)C)c1 | – | inactive |
| c1ccc(Nc2cccc3ccccc23)cc1 | – | inactive |
| O=S(=O)(O)c1ccc(Nc2nc(Nc3ccc(C=Cc4ccc(Nc5nc(Nc6ccc(S(=O)(=O)O)cc6)nc(N(CCO)CCO)n5)cc4S(=O)(=O)O)c(S(=O)(=O)O)c3)nc(N(CCO)CCO)n2)cc1 | – | inactive |
| CCCCCCCCCCCCCCCCCCOS(=O)(=O)O | – | inactive |
| N=C1C=CC(=C(c2ccc(N)cc2)c2ccc(N)cc2)C=C1 | – | inactive |
| CCCCCCCOC(=O)c1ccc(O)cc1 | 3.5 µM (active) | – |
| COc1ccc(-c2coc3cc(O)cc(O)c3c2=O)cc1 | 0.642 µM (active) | – |
| CC(C)(c1ccccc1)c1ccc(Nc2ccc(C(C)(C)c3ccccc3)cc2)cc1 | – | inactive |
| Nc1ccc(O)c([N+](=O)[O-])c1 | – | inactive |
| CC(=O)OCc1ccccc1 | – | inactive |
| N#Cc1ccc(C(c2ccc(C#N)cc2)n2cncn2)cc1 | – | inactive |
| Oc1ccc(/C=C/c2cc(O)cc(O)c2)cc1 | 2.52 µM (active) | inactive |
| Oc1ccccc1Cc1ccccc1O | – | inactive |
| CCCCCCCCCCCCc1ccc(O)cc1 | 11 µM (active) | – |
| CO[Si](C)(C)OC | – | inactive |
| N#Cc1ccc(C2CCCc3cncn32)cc1 (stereo not given) | 4.33 µM (active) | – |
